# According to ChEMBL document CHEMBL3433997, “St. Jude Leishmania screening dataset” (2016):
# Target: Solute carrier family 2, facilitated glucose transporter member 1 (Homo sapiens) (UniProt P11166)
# Assay: ST_JUDE_LEISH: Cytotoxicity at 2uM final concentration against transgenic Leishmania Mexicana promastigotes LmGLUT1 that are glucose transport deficient and complemented with the human glucose transporter GLUT1. Activity is measured by DNA content using SYBR green in vitro
# Format: functional
# Solute carrier family 2, facilitated glucose transporter member 1 (Homo sapiens), sequence (P11166 whole entry): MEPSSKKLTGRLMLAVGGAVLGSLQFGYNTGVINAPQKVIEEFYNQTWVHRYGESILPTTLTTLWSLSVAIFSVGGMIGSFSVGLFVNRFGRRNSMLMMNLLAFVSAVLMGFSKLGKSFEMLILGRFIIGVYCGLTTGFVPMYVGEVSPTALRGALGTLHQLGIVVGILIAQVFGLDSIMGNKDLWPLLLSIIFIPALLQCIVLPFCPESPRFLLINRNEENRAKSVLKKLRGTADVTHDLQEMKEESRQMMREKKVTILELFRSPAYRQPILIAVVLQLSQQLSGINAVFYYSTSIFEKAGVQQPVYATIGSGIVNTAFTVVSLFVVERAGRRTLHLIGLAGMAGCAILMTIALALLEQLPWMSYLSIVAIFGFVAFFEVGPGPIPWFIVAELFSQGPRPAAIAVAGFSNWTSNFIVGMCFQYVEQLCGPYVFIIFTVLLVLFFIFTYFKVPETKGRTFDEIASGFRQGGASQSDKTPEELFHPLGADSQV
row,SMILES,inhibition [%]
1,O=C(Nc1cccc(CN2CCCN(Cc3ccc4c(c3)OCO4)CC2)c1)c1ccc2ccccc2c1,1.49
2,CN(C)CCNC(=O)c1cc2c(-c3ccc(Cl)cc3)nn(C)c2s1,2.62
3,CCc1nc(N)nc(N)c1-c1ccc(F)c(F)c1,3
4,CCN(CC)CCNc1ccnc2c3ccccc3n(C)c12,-1.54
5,CC(=O)Oc1c(C2CCN(CCCCNC(=O)c3ccc(NC(=O)c4ccc(Cl)cc4)cc3)CC2)ccc2c1CCCC2,4.86
6,O=C(NCc1ccc(F)cc1)Nc1cccc(-c2ccc(-c3nc4ccccc4[nH]3)cc2)c1,1.76
7,O=C(Nc1cc(Cl)ccc1O)c1cnn2c(C(F)(F)F)cc(-c3cccs3)nc12,2.61
8,O=C(Nc1ccc(-c2ccccc2)s1)N[C@H]1CCN(Cc2ccc(OCCCN3CCCCC3)cc2)C1,0.93
9,CCCc1ccc(NC(=O)c2cccc(CN3CCCN(Cc4cccc(C#N)c4)CC3)c2)cc1,3.6
10,Cc1nnsc1C(=O)Nc1cccc(-c2ccc(-c3nc4ccccc4[nH]3)cc2)c1,7.04
11,O=C(NCCCCN1CCC(c2ccc3c(c2OCCOCCO)CCCC3)CC1)c1ccc(-c2ccc(C(F)(F)F)cc2)cc1,0.77
12,COc1ccc(C(=O)NCCCCN2CCC(c3ccc4c(c3OC)CCCC4)CC2)cc1-c1ccc(C(F)(F)F)cc1,-1.89
13,CS(=O)(=O)c1ccc(-c2cnc(N)c(-c3cccc(O)c3)c2)cc1,6.6
14,Cc1noc(C)c1-c1cccc(CNCc2cccc(-c3ccc(-c4nc5cccc(C)c5[nH]4)cc3)c2)c1,1.89
15,COC(=O)C(c1ccc(NC(=O)[C@H](CC(C)C)NC(=O)OC(C)(C)C)cc1)c1ccc(NC(=O)[C@H](CC(C)C)NC(=O)OC(C)(C)C)cc1,-0.28
16,Cc1ccccc1C1CCN(c2ccc(C(=O)Nc3ccc(F)cc3)cn2)CC1,4.93
17,FC(F)(F)c1ccc(-c2cncc(-c3ccc(C(F)(F)F)cc3)n2)cc1,-1.94
18,COc1c(C2CCN(CCCCNC(=O)c3ccc(-c4ccc(Cl)cc4)cn3)CC2)ccc2c1CCCC2,-1.51
19,CCOc1ccc(NC(=O)c2cn3nc(-c4ccc(OCC)cc4)cc3nc2C2CCNCC2)cc1,1.5
20,Cc1ccc(NC(=O)Nc2ccc(S(=O)(=O)c3ccc(NC(=O)Nc4ccc(C)c(Cl)c4)cc3)cc2)cc1Cl,0.06

row,SMILES,inhibition [%]
1,O=C(Nc1cccc(-c2ccc(-c3nc4cc(F)ccc4[nH]3)cc2)c1)c1csnn1,12.4
2,COc1ccc(CN(C)CCCc2ccc(NC(=O)c3cc4ccccc4[nH]3)cc2)cc1OC,3.27
3,COc1ccccc1C1CC(c2ccccc2)=NN1C(=O)c1ccccc1 (stereo not given),-3.13
4,CC(C)(C)c1ccc(S(=O)(=O)Nc2cc(Cl)ccc2Cn2ccc(N3CCNCC3)nc2=O)cc1,-1.22
5,COc1ccc(CNCc2ccccc2)cc1-c1ccc(OC)c(S(=O)(=O)NCCN2CCCC2)c1,-0.27
6,COc1cccc2c1CCN(CCN1CCC(CNC(=O)c3ccc(-c4ccc(C#N)cc4)cc3)CC1)C2,7.68
7,CC(C)C(=O)NC(Nc1ccc([N+](=O)[O-])cc1)C(Cl)(Cl)Cl (stereo not given),3.83
8,CC(Cc1ccc(OCCN2CCN(c3cccc(Cl)c3)CC2)cc1)NCC(O)c1cccc(Cl)c1 (stereo not given),0.3
9,COc1ccc(CN2CCCN(Cc3cccc(NC(=O)c4ccc5ccccc5c4)c3)CC2)cc1,1.59
10,Cc1cccc2nc(-c3ccc(-c4ccc(NC(=O)C5CCN(C)CC5)cc4)cc3)[nH]c12,3.08
11,Cc1cc(-c2ccc(NC(=O)N3CCc4cc(Br)c(N5CCN(C)CC5)cc43)cc2)ccc1C#N,11.9
12,O=C(/C=C/c1ccc(Cl)c(Cl)c1)NCCCCCN1CCC(CCNC(=O)c2snnc2-c2ccccc2)CC1,0.24
13,COc1ccccc1-n1ccnc1SCC(=O)Nc1cccc(C(F)(F)F)c1,3.36
14,COc1ccc(-c2cccc(NC(=O)c3ccc(Cl)cc3)c2)cc1CN1CCC(O)CC1,5.4
15,O=c1cc(NCCCNCc2ccc(C(F)(F)F)s2)[nH]c2ccccc12,-0.41
16,Cc1cc(F)ccc1[C@H]1C[C@H](N2CCOCC2)CCN1C(=O)N(C)[C@@H](C)c1cc(C(F)(F)F)cc(C(F)(F)F)c1,0.71
17,CCCCCCN1CCC(NCc2ccc(Cl)cc2)CC1,7.59
18,COc1cc2nc(N3CCC(CNC(=O)c4ccc(-c5ccc(C(=O)N(C)C)cc5OCCN(C)C)cc4)CC3)nc(N)c2cc1OC,0.34
19,CCC(C)NC(=O)CN1CN(c2ccccc2)C2(CCN(C(=O)c3ccc4ccccc4c3)CC2)C1=O (stereo not given),0.98
20,Cc1ccc(Nc2nc(N/N=C/c3ccccc3[N+](=O)[O-])nc(Nc3ccc([N+](=O)[O-])cc3)n2)cc1C,12.9
